# Assay: binders of probe aFSTL3 on microarray, primary screen, stem cell growth factor project, biochemical, small-molecule microarray, fluorescence 635/667 (AID 1064);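 note: measures binding of the biotinylated anti-FSTL3 antibody to printed compounds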
# Conditions: higher = more signal
row,SMILES,composite z-score
1,O=C1C[C@@](C(=O)O)(c2ccc([N+](=O)[O-])cc2)[C@@H](c2ccc(CO)cc2)N1CC12CC3CC(CC(C3)C1)C2,0.524
2,Cc1ccc(S[C@]2(C(=O)O)CC(=O)N(Cc3ccccc3C(F)(F)F)[C@@H]2c2ccc(CO)cc2)cc1,0.405
3,COC(=O)c1ccc(OC)c(/C=C\CC(CCc2ccccc2)OC(C)=O)c1 (stereo not given),-0.28
4,C#CCNS(=O)(=O)N(C)C,-0.49
5,O=C1CSC(c2cccc([N+](=O)[O-])c2)N1c1ccccc1 (stereo not given),0.315
6,CCN(CC)c1ccc(N2CC=CC34O[C@@H]5/C=C\CCCOC(=O)C5[C@H]3C(=O)N(CCCCCO)[C@@H]4C2=O)cc1 (stereo not given in full),0.0158
7,OCc1ccc(-c2cc[n+](Cc3cccc(OC(F)(F)F)c3)cc2)cc1,0.253
8,COCC1=C([C@H](O)CCc2ccccc2)[C@H](CO)[C@@H]2C(=O)N(C)C(=O)[C@@H]2C1,-0.479
9,COC(=O)[C@@]1(Cc2ccc(F)cc2)[C@H]2c3cc(C(=O)N(C)C)n(Cc4ccc(C)c(F)c4F)c3C[C@H]2CN1C(=O)c1ccccc1,0.896
10,CCOC(=O)C[C@H]1[C@H](OC(=O)c2ccc(C(=O)c3ccccc3)cc2)[C@@H](NC(=O)C2CCCCC2)c2cc(OCCCO)ccc2N1C(=O)Cc1ccc(OC)cc1,0.644
11,CCCN1C(=O)[C@@]2(Cc3ccccc3)N=C(c3ccc(OCCCO)cc3)O[C@H]2c2ccccc21,-0.0679
12,O=C1C2C=CC(C(O)c3ccccn3)N(Nc3ccccc3)C2C(=O)N1c1ccccc1 (stereo not given),-0.205
13,COc1cc(C(O)C2C=CC3C(=O)N(C)C(=O)C3N2NC(=O)OC(C)(C)C)cc(OC)c1OC (stereo not given),0.425
14,COCC(=C=CC[C@@H](O)c1ccccc1OCCO)C[C@@H](O)c1ccccn1,-0.304
15,C[N+](C)(C)CCCC[C@@H]1NC(=O)[C@@H]2C[C@H](C(=O)O)[C@H](c3cccc(OCCO)c3)N2C1=O,0.846
16,C=CCC(OC(C)=O)[C@@H]1[C@@H](N(Cc2ccc(-c3cccc(C(F)(F)F)c3)o2)C(=O)c2cccc3ccccc23)c2cc(OCCCO)ccc2N1C(=O)c1ccc(-c2ccccc2)cc1 (stereo not given in full),-0.188
17,COCCCNC(=O)[C@@]1(C)c2ccccc2C(=O)N(c2ccc(C)cn2)[C@H]1c1ccc(CO)cc1,-0.722
18,COCCCNC(=O)[C@@]1(Cc2ccccc2CN=[N+]=[N-])N=C(c2ccc(OCCCO)cc2)O[C@H]1c1ccccc1N=[N+]=[N-],0.749
19,CC1(C)[C@@H]2CC(C(O)C3C=CC4C(=O)N(c5ccccc5)C(=O)C4N3Nc3ccccc3F)=C[C@@H]1C2 (stereo not given in full),-0.168
20,CCOC(=O)C[C@H]1[C@H](OC(=O)Cc2ccc3c(c2)OCO3)[C@@H](NC(=O)c2ccccc2)c2cc(OCCCO)ccc2N1C(=O)c1ccc2ccccc2n1,-0.146
21,C=CC[C@]1(C(=O)NCC(O)CO)N=C(c2ccc(OCCCO)cc2)O[C@H]1c1ccccc1N=[N+]=[N-] (stereo not given in full),0.227
22,C=C(COC)C(=O)CC[C@H](OC(=O)c1ccccc1-c1ccccc1C(=O)O)c1ccc(OCCO)cc1,-0.249
23,COC(=O)[C@@]1(Cc2ccc(OC)cc2)[C@H]2c3cc(C(=O)N(C)C)n(Cc4cc(F)c(F)c(F)c4)c3C[C@H]2CN1C(=O)c1ccccc1,0.831
24,C=CCC(OC(C)=O)[C@@H]1[C@@H](N(Cc2ccc(-c3ccccc3)cc2)C(=O)Cc2ccc(OC)cc2)c2cc(OCCCO)ccc2N1C(=O)c1ccc(-c2ccccc2)cc1 (stereo not given in full),-0.0141
25,COc1ccc(CCNC(=O)[C@@H]2c3ccccc3C(=O)N(Cc3ccccc3)[C@H]2c2ccc(CO)cc2)cc1,0.262
26,COC(=O)C(CC#Cc1ccc2c(c1)[C@]1(C(=O)N2)[C@H](c2ccccc2OCCO)N2[C@H](c3ccccc3)[C@H](c3ccccc3)OC(=O)[C@H]2[C@@H]1C(=O)Nc1nc2ccccc2s1)C(=O)OC,-0.214
27,COc1cc2c(cc1OC)CN(C(=O)[C@@H]1[C@H]3C(=O)O[C@H](c4ccccc4)[C@H](c4ccccc4)N3[C@H](c3ccc(OCCO)cc3)[C@@]13C(=O)Nc1ccc(C#CCCO)cc13)CC2,-0.0108
28,C[N+](C)(C)CCCCCCNC(=O)[C@H]1C[C@H]2C(=O)N3CCC[C@H]3C(=O)N2[C@H]1c1cccc(OCCO)c1,-0.238
29,C=C(C(=O)CC[C@H](OC(=O)c1cccnc1)c1ccc(OCCO)cc1)C(C)C,-0.241
30,C=C(COC)C(=O)CC[C@H](OC(=O)c1ccccc1-c1ccccc1C(=O)O)c1ccc(CO)o1,-0.326
